Screens: PubChem, National Center for Advancing Translational Sciences (NCATS)
Rows were chosen to be rich in hits. Some 3% of all compounds tested hit in one or more screens of this group.
Nrf2 inh = inhibitors of Nrf2 signaling; Potency, µM (titrated, usually from 46 µM), inactives show at the top dose activity change, negative = inhibition, actives largely listed as inhibitors; AID 504444; A549 ARE-Fluc reporter, luciferase luminescence, 18-24 h; 2.1% of 360,000 active; further: potency means the concentration at half of the fitted maximal effect; on the % scale 0 is the no-effect control and ±100 the full control effect; nearly all actives have a fitted effect of over 60% in size
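Cells were seeded and rested 2 h, then exposed to compounds for 18-24 h. CellTiter-Fluor was read first as a viability measure. BugLite was added 15 min before the final luminescent read of ARE-luciferase activity in A549 cells.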
GALK inh = inhibitors of human galactokinase | 0.007% of 270,000 active | Purified GALK, Kinase-Glo residual ATP luminescence | Potency, µM (doses to about 57.5 µM), for inactives: at the highest dose activity change, negative = inhibition, usual class: inhibitors | AID 1868 | P51570; further: potency means the concentration at half of the fitted maximal effect; on the % scale 0 is the no-effect control and ±100 the full control effect
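Quantitative HTS: GALK 5 nM, ATP 35 uM, galactose 100 uM, 1 h room temperature, then luciferase-based ATP detection.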
TrxR1 inh-1 = inhibitors of rat thioredoxin reductase 1; O89049; recombinant rTrxR1, NADPH fluorescence consumption, selenite substrate; Potency, µM (doses to about 114 µM), for inactives: at the top dose activity change, negative = inhibition, actives largely listed as inhibitors; 1% of 390,000 active; AID 588453; further: potency means the concentration at half of the fitted maximal effect; on the % scale 0 is the no-effect control and ±100 the full control effect; nearly all actives have a fitted effect of over 65% in size
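Rat TrxR1 (90 nM in the dispensed reagent) was pre-reduced with 400 uM NADPH for 5 min at room temperature, then incubated with compound for 15 min. After 400 uM selenite was added, NADPH fluorescence (Ex 340/Em 450 nm) was followed for 8 min.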
TrxR1 substrate = is turned over as a substrate by rat TrxR1. O89049. purified TrxR1 substrate turnover, NADPH consumption readout. Potency, µM (titrated, usually from 114 µM), inactives show at the top dose activity change, negative = substrate turnover. 0.01% of 390,000 active. AID 588456; further: potency means the concentration at half of the fitted maximal effect; on the % scale 0 is the no-effect control and ±100 the full control effect; nearly all actives have a fitted effect of over 50% in size
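Rat TrxR1, dispensed at 90 nM, was prereduced with 400 uM NADPH (final) for 5 min at ~22 deg C, then incubated with compound 15 min before 400 uM selenite. A first-read NADPH fluorescence drop versus no-compound background flagged substrates.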
Nrf2 ARE act = Nrf2 pathway activation. 0.31% of 410,000 active. AREc32 ARE-luciferase reporter (MCF7-derived line), luminescence, 24 h. Potency, µM (titrated, usually from 46.1 µM), for inactives: top-dose activation, usual class: activators; further: potency means the concentration at half of the fitted maximal effect; % of control where 0% means no effect; nearly all actives have a fitted effect of over 65% in size
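Each well held 1000 AREc32 cells, which were incubated with compound for 24 hr at 37 deg C after overnight attachment, and ARE reporter activity was quantified by firefly luciferase luminescence.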
A549 tox = counter-screen for Nrf2 inhibitors: cytotoxicity in A549 cells; AID 504648; A549 ARE-Fluc cells, CellTiter-Fluor viability, 18-24 h; 0.16% of 390,000 active; Potency, µM (series often up to 46 µM), inactives show at the top dose activity change, negative = cytotoxicity, hits mostly inhibitors; further: potency means the concentration at half of the fitted maximal effect; on the % scale 0 is the no-effect control and ±100 the full control effect
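Cytotoxicity counterscreen: CellTiter-Fluor fluorescence was measured in A549 ARE_Fluc cells after 18-24 h of compound exposure in a concentration series. The subsequent BugLite luminescent read reports ARE-luciferase activity.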
TRb SRC2 Alpha = disrupts human TRb binding to SRC2 peptide in AlphaScreen; shares compounds with TrxR1 inh-1; AlphaScreen TRb LBD-SRC2 peptide binding, luminescence; Potency, µM; 50% of 30 active; calls by dose curve
HepG2 viability = counter-screen for TRb-SRC2 inhibitors: HepG2 cytotoxicity | shares compounds with TrxR1 inh-1 | HepG2 viability, ATP luminescence (CellTiter-Glo), 72 h | Potency, µM | 50% of 40 active; calls by dose curve
AR-SRC2 inh = AR-SRC2 (human) interaction inhibition, selectivity; shares compounds with TrxR1 inh-1; AR-LBD Tx-SRC2-3 fluorescence polarization, 3 h; 25 tested, under 10 active; calls only; AID 2448; call rule not given here
PPARg-DRIP2 inh = disrupts human PPARgamma binding to DRIP-2 peptide. Potency, µM. PPARg LBD / Texas Red DRIP-2 peptide, fluorescence polarization, 3 h. shares compounds with TrxR1 inh-1. AID 2449. 25 tested, under 10 active; calls by dose curve
VDR SRC2 FP = disrupts human vitamin D receptor binding to SRC2 peptide | 25 tested, under 10 active | shares compounds with TrxR1 inh-1 | Potency, µM | VDR LBD/SRC2-3 peptide, fluorescence polarization, 3 h | AID 2455; calls by dose curve
TRb-SRC2 FP Fluo = disrupts human TRb binding to fluorescein-SRC2 peptide; shares compounds with TrxR1 inh-1; TRb LBD / fluorescein-SRC2 peptide, fluorescence polarization; Potency, µM; 20 tested, under 10 active; call rule not given here
GR inh = inhibits human glutathione reductase in TrxR1 counterassay | shares compounds with TrxR1 inh-1 | purified GR, DTNB reduction absorbance 405 nm kinetic | activity change, negative = inhibition, % at 57.1 µM | 55 tested, under 10 active | AID 652020
Target sequence (P00390 whole entry, looked up): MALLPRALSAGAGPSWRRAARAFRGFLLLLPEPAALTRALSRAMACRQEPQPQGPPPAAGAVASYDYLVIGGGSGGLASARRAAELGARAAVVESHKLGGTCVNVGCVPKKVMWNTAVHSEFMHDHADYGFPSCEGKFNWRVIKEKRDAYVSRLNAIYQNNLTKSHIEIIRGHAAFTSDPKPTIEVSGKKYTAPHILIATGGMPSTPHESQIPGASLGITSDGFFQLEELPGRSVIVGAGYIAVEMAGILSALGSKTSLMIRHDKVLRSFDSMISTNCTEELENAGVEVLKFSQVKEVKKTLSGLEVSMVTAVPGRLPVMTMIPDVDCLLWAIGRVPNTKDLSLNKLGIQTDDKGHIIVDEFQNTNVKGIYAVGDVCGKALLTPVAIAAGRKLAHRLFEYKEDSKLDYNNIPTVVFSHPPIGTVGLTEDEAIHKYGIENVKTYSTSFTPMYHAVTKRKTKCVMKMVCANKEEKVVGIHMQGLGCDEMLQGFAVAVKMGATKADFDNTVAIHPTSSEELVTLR
TrxR1 inh-2 = blocks rat thioredoxin reductase 1 in hit validation; recombinant TrxR1, NADPH fluorescence consumption, selenite substrate; shares compounds with TrxR1 inh-1; AID 652023; Potency, µM, usual class: inhibitors; 50% of 55 active
TrxR1 insulin MOA = inhibits TrxR1-driven insulin reduction. 20% of 55 active. shares compounds with TrxR1 inh-1. TrxR1 Trx-coupled insulin reduction, NADPH absorbance 340 nm. AID 652037. Potency, µM;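 active means compounds with a measured potency under 100 micromolar; inconclusive means filed, but no rule given; inactive means potency at or above that, or unmeasurable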
TrxR1 inh-3 = rat thioredoxin reductase 1 inhibition, DTNB assay; Potency, µM; 90% of 55 active; shares compounds with TrxR1 inh-1; purified TrxR1, DTNB reduction, A412;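 active means a half-inhibiting concentration could be measured and was below 100 µM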
Starred values were filed as active, the others as inactive; i = inactive; ? = inconclusive; . = no result given; [ ] = dose if it differs, or a comment. Unless noted, the call rests on the fitted dose curve; in most records, active means well fitted curve in the direction sought with a large enough effect; inconclusive means small, poorly fitted or top-dose-only effect, or another doubt; inactive means no such curve, though single readings can be large; an effect the other way counts as inactive or inconclusive.

SMILES	Nrf2 inh	GALK inh	TrxR1 inh-1	TrxR1 substrate	Nrf2 ARE act	A549 tox	GR inh	TrxR1 inh-2	TrxR1 insulin MOA	TrxR1 inh-3	others
Cc1ccc(NC(=O)CCN2C(=O)c3ccccc3Sc3ncccc32)cc1	?	2%	11µM*	-10%	0%	9%	0	9.5*	i	i
O=C(C[n+]1cccc2ccccc21)c1ccc(Cl)cc1	32%	1%	?	-9%	2%	9%	.	.	.	.
COc1ccc([N+](=O)[O-])c(S(=O)(=O)c2ccc(Cl)cc2)n1	13%	-2%	0.5µM*	-8%	-2%	-3%	-20	0.13*	26µM*	0.041µM*
COc1ccc(C23CC4CC(CC(C4)C2)C3)cc1C(=O)NCCN(C)C	-13%	-2%	30%	4%	-4%	1%	.	.	.	.
COc1cccc(-c2nc(NC(C)C)c3ccccc3n2)c1O	?	-1%	-19%	-13%	0%	.	.	.	.	.
CS(=O)(=O)c1ccc(C(=O)OCC(=O)N2CCOCC2)cc1[N+](=O)[O-]	.	.	.	.	?	.	.	.	.	.	HepG2 viability=i
Cc1ccc(Nc2c(-c3ccc(C)o3)nc3cnccn23)cc1	7%	2%	4µM*	13%[57.1 µM]	8%	-1%	-12	?	i	2µM*
CCOC(=O)C1CCN(C(c2ccccn2)c2c(C)[nH]c3ccccc23)CC1 (configuration not stated)	-11%	-2%	2.5µM*	1%	?	-10%	-25	1.5*	i	0.19µM*
COC(=O)c1ccc(NC(=O)COc2ccccc2C(=O)Nc2ccccc2)cc1	.	.	22%	6%	.	.	.	.	.	.
CCN1C(Nc2ccccc2)=NC[C@@H]1Cc1ccccc1	9%	.	16µM*	5%	-1%	-7%	-11	?	i	0.87µM*
Cc1cccc(COC[C@H](Cc2ccccc2)N2CCN(C(=O)c3cc(Cl)cc(Cl)c3)CCC2=O)c1	.	.	.	.	6%	.	.	.	.	.
Cc1ccc(CC(=O)Nc2c(C(=O)N3CCN(c4ccccc4)CC3)oc3ccccc23)cc1	?	.	10%	-4%	4%	3%	.	.	.	.
O=C(NCCc1ccccc1)c1nc(-c2ccc(Cl)cc2)n2c1CCCCC2	?	.	21%	-3%	0%	-29%	.	.	.	.
CS(=O)(=O)c1ccc(C(=O)OCC(=O)N2Cc3ccccc3C2)cc1[N+](=O)[O-]	.	.	.	.	.	.	.	.	.	.	HepG2 viability=20µM*
CCOc1ccc(/C=N/Nc2nc(C)cs2)c(O)c1	25%	3%	?	-14%	16%	12%	.	.	.	.
Cc1cccc(N(CC(N)=O)C2SC(=O)N(Cc3cccc(C(=O)O)c3)C2=O)c1 (configuration not stated)	-17%	.	-14%	2%	0%	4%	.	.	.	.
O=c1c(Cl)c(Cl)cnn1Cc1nnc(-c2ccc(Cl)cc2)o1	28%	-3%	7.1µM*	9%	?	2%	1	8.4*	i	3.4µM*
CC(C)(C)c1cc(CN2CCN(CCO)CC2)cc(C(C)(C)C)c1O	-3%	-1%	7.9µM*	5%[57.1 µM]	4%	3%	0	?	i	1.3µM*
COc1cc(C(c2nnnn2C(C)(C)C)N2CCN(c3nc4ccccc4s3)CC2)ccc1O (configuration not stated)	.	2%	13µM*	10%[57.1 µM]	14%	3%	-3	?	i	0.16µM*
CCN(CC)C(=O)COC(=O)c1ccc(S(C)(=O)=O)c([N+](=O)[O-])c1	.	.	.	.	.	.	.	.	.	.	HepG2 viability=?
CN(CC(=O)Nc1ccc(Cl)cc1)C(=O)c1ccc(N2CCCC2=O)cc1	6%	.	-11%	-8%	4%	8%	.	.	.	.
